Test results as given in the supplement of paper PMC10849652.
Of roughly 7,900 targets only a part is listed; those with a hit were picked by preference. About 0.6% of all pairs of compound and target were hits.

Legend:
Assay in all cases: log2 fold change, soluble protein after heating vs DMSO (PISA); higher = thermal stabilisation; K562 cells, 10 uM, 30 min; active = over 0.2 and 3.5 SD of the protein, either way, in both replicates (recomputed)
[1] = compound: CC[C@@H]1C(=O)N(C)c2cnc(Nc3ccc(C(=O)NC4CCN(C)CC4)cc3OC)nc2N1C1CCCC1
In short: (§1)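 K562 cells (2×10^6 cells/mL) were treated with 10 μM compound for 30 min, and aliquots were heated for 3 min over 48°C-58°C. Pooled aliquots were extracted in PBS with 0.5% NP-40 at 4°C, and the supernatant after 21,000xg for 90 min was measured by TMTpro 16plex LC-MS/MS with channel sums equalised. Reported thermal stability, relative to control samples and from duplicates, is a log2 fold change.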

volasertib = compound: CC[C@@H]1C(=O)N(C)c2cnc(Nc3ccc(C(=O)N[C@H]4CC[C@H](N5CCN(CC6CC6)CC5)CC4)cc3OC)nc2N1C(C)C [volasertib]
In short: as §1

[2] = compound: CC[C@H](C)N1C=C(C2=C(C=C(C=C21)C3=CN=C(C=C3)N4CCNCC4)C(=O)NCC5=C(C=C(NC5=O)C)C)C
In short: as §1

epoxomicin = compound: CC[C@H](C)[C@@H](C(=O)N[C@@H]([C@@H](C)O)C(=O)N[C@@H](CC(C)C)C(=O)[C@]1(CO1)C)NC(=O)[C@H]([C@@H](C)CC)N(C)C(=O)C [epoxomicin]
In short: as §1

[3] = compound: CCn1c(C(=O)N(C2CC2)C2CC2)cc2c3c(ncn3C)c(Nc3cc(C)n(C)n3)nc21
In short: as §1

[4] = compound: CCn1cc(-c2ccnc3[nH]c(-c4cccc(CN(C)C)c4)cc23)c(-c2ccc(NC(=O)N(C)C)cc2)n1
In short: as §1

[5] = compound: CN(C)CC(=O)Nc1ccc2[nH]c(=O)c3ccccc3c2c1
In short: as §1

rosiglitazone = compound: CN(CCOC1=CC=C(C=C1)C[C@H]2C(=O)NC(=O)S2)C3=CC=CC=N3 (racemic) [rosiglitazone]
In short: as §1

[6] = compound: CN1C2=C(C3=C1C(=O)N(N=C3)CC4=CC(=CC=C4)N)SC(=C2)S(=O)C
In short: as §1

[7] = compound: CN1CCC(CNc2ccc3ncc(-c4cccc(OC(F)(F)F)c4)n3n2)CC1
In short: as §1

saracatinib = compound: CN1CCN(CCOc2cc(OC3CCOCC3)c3c(Nc4c(Cl)ccc5c4OCO5)ncnc3c2)CC1 [saracatinib]
In short: as §1

sotrastaurin = compound: CN1CCN(c2nc(C3=C(c4c[nH]c5ccccc45)C(=O)NC3=O)c3ccccc3n2)CC1 [sotrastaurin]
In short: as §1

alvocidib = compound: CN1CC[C@H](c2c(O)cc(O)c3c(=O)cc(-c4ccccc4Cl)oc23)[C@H](O)C1 [alvocidib]
In short: as §1

Tubastatin A = compound: CN1CCc2c(c3ccccc3n2Cc2ccc(C(=O)NO)cc2)C1 [Tubastatin A]
In short: as §1

[8] = compound: CNC(=O)C1=CC=CC=C1NC2=NC(=NC=C2Cl)NC3=C(C=C(C=C3)N4CCOCC4)OC
In short: as §1

defactinib = compound: CNC(=O)c1ccc(Nc2ncc(C(F)(F)F)c(NCc3nccnc3N(C)S(C)(=O)=O)n2)cc1 [defactinib]
In short: as §1

rucaparib = compound: CNCc1ccc(-c2[nH]c3cc(F)cc4c3c2CCNC4=O)cc1 [rucaparib]
In short: as §1

[9] = compound: CNc1nc(-c2ccc3c(N)n[nH]c3c2)cc(N2C[C@@H](C(=O)NC3CCCCC3)CC[C@H]2C)n1
In short: as §1

encorafenib = compound: COC(=O)N[C@@H](C)CNc1nccc(-c2cn(C(C)C)nc2-c2cc(Cl)cc(NS(C)(=O)=O)c2F)n1 [encorafenib]
In short: as §1

[10] = compound: COC(=O)[C@H](CCSC)NC(=O)C1=C(C=C(C=C1)NC[C@H](CS)N)C2=CC=CC=C2
In short: as §1

Measured: log2 fold change

PIK3CB (UniProt P42338)
inactive: [1] 0.017 | [2] 0.082 | epoxomicin 0.033 | [3] -0.01 | [4] -0.071 | [5] 0.008 | rosiglitazone 0.078 | [6] 0.003 | [7] 0.175 | saracatinib -0.019 | sotrastaurin 0.01 | alvocidib -0.026 | Tubastatin A 0.001 | [8] -0.011 | defactinib -0.04 | rucaparib 0.014 | [9] 0.042 | encorafenib -0.015 | [10] -0.003
active: volasertib -0.224

PSMD12 (UniProt O00232)
inactive: [1] 0.03 | volasertib 0.158 | [2] 0.02 | epoxomicin -0.278 | [3] -0.008 | [4] 0.017 | [5] -0.007 | rosiglitazone -0.038 | [6] 0.01 | [7] 0.062 | saracatinib -0.024 | sotrastaurin -0.029 | alvocidib 0.026 | Tubastatin A 0.04 | [8] 0.033 | defactinib 0.048 | rucaparib 0.014 | [9] 0.054 | encorafenib 0.031 | [10] -0.032

PTGES3 (UniProt Q15185)
UniProt Q15185, sequence (Q15185 whole entry, looked up): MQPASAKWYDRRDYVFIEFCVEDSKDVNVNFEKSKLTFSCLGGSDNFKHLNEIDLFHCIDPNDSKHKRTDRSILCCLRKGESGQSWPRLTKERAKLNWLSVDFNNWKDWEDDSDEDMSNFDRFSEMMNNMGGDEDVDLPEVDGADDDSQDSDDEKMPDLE
active: volasertib -0.504
inactive: [1] -0.21 | [2] 0.096 | epoxomicin 0.041 | [3] 0 | [4] -0.11 | [5] 0.049 | rosiglitazone 0.048 | [6] -0.045 | [7] -0.134 | saracatinib -0.023 | sotrastaurin -0.057 | alvocidib -0.215 | Tubastatin A 0.023 | [8] 0.088 | defactinib -0.205 | rucaparib -0.059 | [9] 0.034 | encorafenib 0.032 | [10] -0.068

PTPN23 (UniProt Q9H3S7)
inactive: [1] -0.163 | [2] 0.019 | epoxomicin 0.013 | [3] -0.024 | [4] -0.006 | [5] 0.073 | rosiglitazone 0.017 | [6] 0.016 | [7] -0.106 | saracatinib -0.007 | sotrastaurin -0.13 | alvocidib -0.061 | Tubastatin A 0.112 | [8] 0.055 | defactinib -0.169 | rucaparib 0.074 | [9] -0.055 | encorafenib 0.043 | [10] -0.023
active: volasertib -0.453

POP1 (UniProt Q99575)
UniProt Q99575, sequence (Q99575 whole entry, looked up): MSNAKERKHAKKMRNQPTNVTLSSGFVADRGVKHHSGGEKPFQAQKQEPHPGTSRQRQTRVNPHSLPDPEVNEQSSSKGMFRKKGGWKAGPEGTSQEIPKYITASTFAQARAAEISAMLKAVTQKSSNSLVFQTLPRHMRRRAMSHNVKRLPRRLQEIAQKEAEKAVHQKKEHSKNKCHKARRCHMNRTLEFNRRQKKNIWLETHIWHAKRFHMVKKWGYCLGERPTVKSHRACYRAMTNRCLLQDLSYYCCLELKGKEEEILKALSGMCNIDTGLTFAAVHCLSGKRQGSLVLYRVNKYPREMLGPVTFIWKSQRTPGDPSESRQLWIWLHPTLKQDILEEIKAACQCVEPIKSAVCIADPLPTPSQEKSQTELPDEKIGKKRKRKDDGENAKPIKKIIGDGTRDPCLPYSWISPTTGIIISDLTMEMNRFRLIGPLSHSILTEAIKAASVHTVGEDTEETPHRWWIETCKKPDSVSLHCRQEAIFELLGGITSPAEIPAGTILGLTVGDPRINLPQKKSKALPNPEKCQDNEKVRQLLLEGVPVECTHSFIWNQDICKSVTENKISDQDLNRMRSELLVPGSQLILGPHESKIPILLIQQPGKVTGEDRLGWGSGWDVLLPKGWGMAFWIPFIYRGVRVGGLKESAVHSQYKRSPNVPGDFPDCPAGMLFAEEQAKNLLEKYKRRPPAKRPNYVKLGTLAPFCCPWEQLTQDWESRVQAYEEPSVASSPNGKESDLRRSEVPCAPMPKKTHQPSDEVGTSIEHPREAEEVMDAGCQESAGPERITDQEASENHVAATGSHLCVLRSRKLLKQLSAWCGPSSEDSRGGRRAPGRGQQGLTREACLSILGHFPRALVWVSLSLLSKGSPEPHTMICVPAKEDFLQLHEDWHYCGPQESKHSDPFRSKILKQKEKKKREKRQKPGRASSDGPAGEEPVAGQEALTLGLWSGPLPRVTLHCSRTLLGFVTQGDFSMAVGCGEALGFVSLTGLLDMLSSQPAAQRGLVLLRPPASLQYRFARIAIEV
inactive: [1] 0.069 | volasertib 0.092 | [2] 0.02 | epoxomicin -0.001 | [3] 0.006 | [4] 0.028 | [5] -0.019 | rosiglitazone -0.025 | [6] -0.009 | [7] 0.075 | saracatinib 0.077 | sotrastaurin -0.01 | alvocidib -0.049 | Tubastatin A 0.026 | [8] -0.002 | defactinib -0.055 | rucaparib 0.014 | [9] 0.014 | encorafenib 0.006 | [10] 0.016

PPP1R14A (UniProt Q96A00)
UniProt Q96A00, sequence (Q96A00 whole entry, looked up): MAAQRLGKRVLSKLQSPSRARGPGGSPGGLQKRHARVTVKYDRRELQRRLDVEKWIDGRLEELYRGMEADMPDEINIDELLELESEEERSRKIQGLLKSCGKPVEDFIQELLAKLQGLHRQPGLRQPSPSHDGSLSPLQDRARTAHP
inactive: [1] 0.002 | volasertib 0.051 | [2] 0 | epoxomicin 0.058 | [3] -0.023 | [4] -0.067 | [5] -0.04 | rosiglitazone 0.016 | [6] -0.027 | [7] -0.091 | saracatinib -0.048 | sotrastaurin -0.027 | alvocidib 0.025 | Tubastatin A 0 | [8] -0.021 | defactinib -0.012 | rucaparib -0.023 | [9] -0.015 | encorafenib -0.025 | [10] -0.004

PGM3 isoform 4 (UniProt O95394)
active: [7] -0.235
inactive: [1] 0.003 | volasertib 0.052 | [2] 0.092 | epoxomicin 0.014 | [3] -0.034 | [4] -0.038 | [5] 0.026 | rosiglitazone 0.066 | [6] -0.084 | saracatinib -0.028 | sotrastaurin -0.018 | alvocidib -0.062 | Tubastatin A 0.03 | [8] -0.011 | defactinib -0.019 | rucaparib -0.013 | [9] 0.067 | encorafenib 0.024 | [10] -0.022

PSMC2 (UniProt P35998)
UniProt P35998, sequence (P35998 whole entry, looked up): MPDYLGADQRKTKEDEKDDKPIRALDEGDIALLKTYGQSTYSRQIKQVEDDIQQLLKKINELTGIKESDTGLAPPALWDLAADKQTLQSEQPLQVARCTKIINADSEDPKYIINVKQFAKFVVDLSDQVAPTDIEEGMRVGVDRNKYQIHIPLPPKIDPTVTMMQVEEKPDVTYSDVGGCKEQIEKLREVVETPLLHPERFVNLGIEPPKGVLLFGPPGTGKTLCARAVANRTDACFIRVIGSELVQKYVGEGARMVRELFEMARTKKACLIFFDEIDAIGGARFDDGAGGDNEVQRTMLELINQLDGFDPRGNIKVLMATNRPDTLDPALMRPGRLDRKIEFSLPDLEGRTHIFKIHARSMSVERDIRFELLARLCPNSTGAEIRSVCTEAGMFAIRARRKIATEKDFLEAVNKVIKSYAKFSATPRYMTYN
active: epoxomicin -0.324
inactive: [1] 0.042 | volasertib 0.169 | [2] -0.019 | [3] 0.012 | [4] 0.024 | [5] -0.018 | rosiglitazone -0.044 | [6] 0.023 | [7] 0.039 | saracatinib -0.024 | sotrastaurin -0.03 | alvocidib 0.046 | Tubastatin A -0.01 | [8] -0.014 | defactinib 0.061 | rucaparib 0.033 | [9] 0.035 | encorafenib 0.018 | [10] 0.001

PDE2A (UniProt O00408)
UniProt O00408, sequence (O00408 whole entry, looked up): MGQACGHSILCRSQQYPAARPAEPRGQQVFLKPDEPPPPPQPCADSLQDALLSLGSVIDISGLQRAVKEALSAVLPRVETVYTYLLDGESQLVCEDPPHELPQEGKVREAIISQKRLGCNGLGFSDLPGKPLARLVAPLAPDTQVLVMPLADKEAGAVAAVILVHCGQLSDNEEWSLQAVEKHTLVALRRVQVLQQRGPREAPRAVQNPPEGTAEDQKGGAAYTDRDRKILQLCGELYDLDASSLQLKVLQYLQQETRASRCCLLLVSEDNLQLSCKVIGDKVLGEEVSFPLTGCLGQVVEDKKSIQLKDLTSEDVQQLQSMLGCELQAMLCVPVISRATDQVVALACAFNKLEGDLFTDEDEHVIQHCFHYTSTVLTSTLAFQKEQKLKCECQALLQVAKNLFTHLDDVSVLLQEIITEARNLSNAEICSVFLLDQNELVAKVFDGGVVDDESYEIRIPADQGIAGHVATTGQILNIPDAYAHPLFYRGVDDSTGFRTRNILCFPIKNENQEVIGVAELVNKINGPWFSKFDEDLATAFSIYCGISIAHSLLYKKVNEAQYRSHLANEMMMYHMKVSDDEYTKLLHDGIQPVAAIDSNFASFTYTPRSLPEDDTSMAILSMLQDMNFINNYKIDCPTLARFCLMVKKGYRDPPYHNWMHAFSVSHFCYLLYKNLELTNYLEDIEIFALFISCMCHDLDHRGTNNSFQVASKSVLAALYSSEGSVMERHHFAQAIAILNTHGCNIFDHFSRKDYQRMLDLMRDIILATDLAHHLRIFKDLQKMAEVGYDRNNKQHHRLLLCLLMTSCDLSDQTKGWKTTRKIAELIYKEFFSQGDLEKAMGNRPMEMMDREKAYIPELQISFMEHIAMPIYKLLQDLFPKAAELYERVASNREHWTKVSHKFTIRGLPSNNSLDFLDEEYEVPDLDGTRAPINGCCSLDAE
inactive: [1] -0.031 | volasertib -0.107 | [2] 0.016 | epoxomicin -0.087 | [3] 0.061 | [4] -0.082 | [5] 0.027 | rosiglitazone -0.004 | [6] 0 | [7] -0.091 | saracatinib -0.011 | sotrastaurin -0.005 | alvocidib -0.003 | Tubastatin A 0.208 | [8] 0.01 | defactinib -0.094 | rucaparib -0.051 | [9] -0.065 | encorafenib -0.064 | [10] -0.042

PDCD2L (UniProt Q9BRP1)
UniProt Q9BRP1, sequence (Q9BRP1 whole entry, looked up): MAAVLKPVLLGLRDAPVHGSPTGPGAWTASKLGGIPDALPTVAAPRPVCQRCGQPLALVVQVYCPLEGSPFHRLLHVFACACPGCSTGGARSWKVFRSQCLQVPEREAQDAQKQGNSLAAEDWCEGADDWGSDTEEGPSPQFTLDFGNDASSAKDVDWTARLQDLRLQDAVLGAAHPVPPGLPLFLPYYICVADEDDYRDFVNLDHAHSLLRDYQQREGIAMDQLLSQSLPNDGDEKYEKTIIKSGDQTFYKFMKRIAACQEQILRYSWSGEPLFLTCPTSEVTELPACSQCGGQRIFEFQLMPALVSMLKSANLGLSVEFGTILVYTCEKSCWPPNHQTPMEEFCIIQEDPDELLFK
inactive: [1] -0.201 | [2] 0.017 | epoxomicin 0.07 | [3] -0.107 | [4] -0.171 | [5] 0.038 | rosiglitazone 0.018 | [6] -0.038 | [7] -0.073 | saracatinib -0.072 | sotrastaurin -0.148 | alvocidib -0.077 | Tubastatin A 0.048 | [8] 0 | defactinib -0.068 | rucaparib 0.038 | [9] -0.031 | encorafenib 0.127 | [10] -0.007
active: volasertib -0.435

PC (UniProt P11498)
inactive: [1] -0.041 | volasertib -0.069 | [2] 0.067 | epoxomicin 0.041 | [3] -0.082 | [4] -0.217 | [5] 0.027 | rosiglitazone 0.084 | [6] -0.128 | [7] 0.03 | saracatinib -0.088 | sotrastaurin -0.033 | alvocidib -0.005 | Tubastatin A 0.001 | [8] -0.023 | defactinib -0.113 | rucaparib 0.043 | [9] 0.09 | encorafenib -0.044 | [10] -0.076

PLBD1 (UniProt Q6P4A8)
inactive: [1] -0.063 | volasertib -0.076 | [2] -0.022 | epoxomicin -0.016 | [3] -0.005 | [4] -0.028 | [5] 0.088 | rosiglitazone -0.049 | [6] -0.01 | saracatinib 0.024 | sotrastaurin 0.071 | alvocidib -0.017 | Tubastatin A -0.013 | [8] 0.054 | defactinib 0.023 | rucaparib 0.034 | [9] 0.001 | encorafenib 0.001 | [10] 0
active: [7] -0.352

PSMB4 (UniProt P28070)
UniProt P28070, sequence (P28070 whole entry, looked up): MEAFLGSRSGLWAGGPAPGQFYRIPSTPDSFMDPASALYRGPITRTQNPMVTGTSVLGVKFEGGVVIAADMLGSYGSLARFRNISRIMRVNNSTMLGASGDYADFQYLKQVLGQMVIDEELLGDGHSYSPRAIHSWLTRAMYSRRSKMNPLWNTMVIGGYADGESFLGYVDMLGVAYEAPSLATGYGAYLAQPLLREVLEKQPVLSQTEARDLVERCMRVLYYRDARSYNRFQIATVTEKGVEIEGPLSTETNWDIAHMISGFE
inactive: [1] 0.073 | volasertib 0.114 | [2] -0.043 | epoxomicin -0.202 | [3] 0.011 | [4] 0.031 | [5] -0.028 | rosiglitazone -0.045 | [6] 0.021 | [7] 0.057 | saracatinib -0.012 | sotrastaurin 0.026 | alvocidib 0.078 | Tubastatin A -0.002 | [8] -0.031 | defactinib 0.038 | rucaparib 0.019 | [9] -0.032 | encorafenib 0.011 | [10] 0.006

PMM1 (UniProt Q92871)
UniProt Q92871, sequence (Q92871 whole entry, looked up): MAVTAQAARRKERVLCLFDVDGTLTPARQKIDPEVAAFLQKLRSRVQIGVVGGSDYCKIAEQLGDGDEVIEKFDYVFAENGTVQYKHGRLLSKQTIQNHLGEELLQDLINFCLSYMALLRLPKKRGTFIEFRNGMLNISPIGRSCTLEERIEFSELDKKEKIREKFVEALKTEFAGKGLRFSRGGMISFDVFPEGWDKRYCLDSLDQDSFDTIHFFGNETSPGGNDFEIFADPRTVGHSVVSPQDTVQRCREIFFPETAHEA
inactive: [1] -0.029 | volasertib -0.239 | [2] -0.024 | epoxomicin -0.002 | [3] -0.025 | [4] 0.08 | [5] 0.009 | rosiglitazone 0.047 | [6] -0.061 | [7] -0.018 | saracatinib 0.006 | sotrastaurin 0.094 | alvocidib -0.011 | Tubastatin A -0.018 | defactinib -0.007 | rucaparib 0.095 | [9] 0.028 | encorafenib -0.017 | [10] -0.023
active: [8] -0.315

PLEKHM2 (UniProt Q8IWE5)
UniProt Q8IWE5, sequence (Q8IWE5 whole entry, looked up): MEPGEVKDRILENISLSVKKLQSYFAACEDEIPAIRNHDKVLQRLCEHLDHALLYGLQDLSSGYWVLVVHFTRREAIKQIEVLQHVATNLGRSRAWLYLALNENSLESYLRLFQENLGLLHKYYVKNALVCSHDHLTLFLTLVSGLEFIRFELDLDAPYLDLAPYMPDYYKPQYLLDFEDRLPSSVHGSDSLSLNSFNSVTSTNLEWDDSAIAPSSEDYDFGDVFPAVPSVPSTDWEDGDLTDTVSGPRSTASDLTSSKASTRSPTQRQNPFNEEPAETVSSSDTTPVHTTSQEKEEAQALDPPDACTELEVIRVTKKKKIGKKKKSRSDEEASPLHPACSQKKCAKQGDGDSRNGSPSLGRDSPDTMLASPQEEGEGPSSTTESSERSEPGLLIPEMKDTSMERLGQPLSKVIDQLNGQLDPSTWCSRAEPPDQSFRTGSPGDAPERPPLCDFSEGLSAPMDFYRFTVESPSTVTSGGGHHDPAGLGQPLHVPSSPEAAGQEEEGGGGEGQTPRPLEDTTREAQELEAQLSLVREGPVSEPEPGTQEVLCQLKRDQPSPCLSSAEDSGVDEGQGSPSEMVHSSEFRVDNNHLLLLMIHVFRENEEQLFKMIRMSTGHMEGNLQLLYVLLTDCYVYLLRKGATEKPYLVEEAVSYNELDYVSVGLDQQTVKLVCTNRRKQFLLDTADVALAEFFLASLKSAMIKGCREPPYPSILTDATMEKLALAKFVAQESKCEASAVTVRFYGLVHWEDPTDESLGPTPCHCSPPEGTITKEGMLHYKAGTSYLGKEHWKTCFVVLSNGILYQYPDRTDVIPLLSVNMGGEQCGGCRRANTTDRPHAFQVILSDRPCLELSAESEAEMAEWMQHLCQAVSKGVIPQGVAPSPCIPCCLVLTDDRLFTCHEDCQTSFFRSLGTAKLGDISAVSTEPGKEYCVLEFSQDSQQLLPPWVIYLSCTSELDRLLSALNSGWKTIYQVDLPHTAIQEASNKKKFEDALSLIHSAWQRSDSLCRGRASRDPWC
active: [7] -0.357
inactive: [1] -0.127 | volasertib -0.177 | [2] 0.009 | epoxomicin 0.037 | [3] -0.051 | [4] -0.175 | [5] 0.003 | rosiglitazone 0.034 | [6] -0.04 | saracatinib -0.002 | sotrastaurin -0.047 | alvocidib -0.119 | Tubastatin A 0.029 | [8] -0.215 | defactinib -0.054 | rucaparib -0.087 | [9] -0.019 | encorafenib 0.058 | [10] -0.014
